# Results reported in article PMC7862700, “An all-to-all approach to the identification of sequence-specific readers for epigenetic DNA modifications on cytosine”.
# Tests used:
# Test in all cases: DAPPL (digital affinity profiling via proximity ligation, sequencing); 10 mM Tris-HCl pH 7.5, 50 mM NaCl, 1 mM DTT, 4% glycerol, room temperature, 30 min; GST-TFs on glutathione beads, 16-mer random dsDNA library, 0.1% formaldehyde crosslink after washing; high values mean tight binding
# [1] = target: T1, FEV (Homo sapiens, UniProt Q99581 1-238); details: protein: recombinant; tags: N-terminal GST; dsDNA, one strand shown
# T1 sequence: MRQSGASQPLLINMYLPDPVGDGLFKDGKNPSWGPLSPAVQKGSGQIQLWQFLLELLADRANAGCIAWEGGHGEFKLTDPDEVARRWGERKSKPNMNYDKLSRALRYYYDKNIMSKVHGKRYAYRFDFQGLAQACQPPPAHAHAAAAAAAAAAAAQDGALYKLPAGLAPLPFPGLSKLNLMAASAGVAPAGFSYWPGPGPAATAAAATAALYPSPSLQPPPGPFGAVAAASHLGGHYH
# Method in brief: (§1)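 Human transcription factors carrying a GST fusion were produced in yeast, bound to glutathione beads, tagged with DNA barcodes and pooled together with a tag-only sample. Each pool was held with 200 nmole of a random double-stranded 16-mer DNA library in Tris/NaCl/DTT/glycerol buffer for 30 min at room temperature, then washed, crosslinked in 0.1% formaldehyde, proximity-ligated with BsaI/T4 ligase (1 h, 37 °C), PCR-amplified and sequenced on an Illumina NextSeq500. Binding signal is the read frequency of each hexamer for a given factor divided by its frequency in the tag-only sample.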
# [2] = target: ETV5 (Homo sapiens, UniProt P41161 1-510); details: protein: recombinant; tags: N-terminal GST; dsDNA, one strand shown
# ETV5, sequence (P41161 whole entry): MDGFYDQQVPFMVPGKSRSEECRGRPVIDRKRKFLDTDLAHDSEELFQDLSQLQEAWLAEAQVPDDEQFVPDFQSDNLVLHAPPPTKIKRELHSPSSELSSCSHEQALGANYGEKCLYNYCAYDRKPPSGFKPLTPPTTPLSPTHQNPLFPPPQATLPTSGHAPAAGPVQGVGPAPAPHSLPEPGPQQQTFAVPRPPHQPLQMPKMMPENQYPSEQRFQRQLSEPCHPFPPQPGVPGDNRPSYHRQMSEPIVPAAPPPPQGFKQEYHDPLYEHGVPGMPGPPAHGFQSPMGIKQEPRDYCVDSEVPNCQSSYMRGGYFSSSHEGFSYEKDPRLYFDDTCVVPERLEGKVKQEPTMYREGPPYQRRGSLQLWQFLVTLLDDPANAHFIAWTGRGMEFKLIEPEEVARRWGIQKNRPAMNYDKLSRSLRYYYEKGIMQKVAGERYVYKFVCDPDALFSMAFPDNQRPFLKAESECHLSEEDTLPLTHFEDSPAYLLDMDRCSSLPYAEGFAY
# Method in brief: as §1
# [3] = target: HSF1 (Homo sapiens, UniProt Q00613 1-529); details: protein: recombinant; tags: N-terminal GST; chain copies: 3; dsDNA, one strand shown
# HSF1, sequence (Q00613 whole entry): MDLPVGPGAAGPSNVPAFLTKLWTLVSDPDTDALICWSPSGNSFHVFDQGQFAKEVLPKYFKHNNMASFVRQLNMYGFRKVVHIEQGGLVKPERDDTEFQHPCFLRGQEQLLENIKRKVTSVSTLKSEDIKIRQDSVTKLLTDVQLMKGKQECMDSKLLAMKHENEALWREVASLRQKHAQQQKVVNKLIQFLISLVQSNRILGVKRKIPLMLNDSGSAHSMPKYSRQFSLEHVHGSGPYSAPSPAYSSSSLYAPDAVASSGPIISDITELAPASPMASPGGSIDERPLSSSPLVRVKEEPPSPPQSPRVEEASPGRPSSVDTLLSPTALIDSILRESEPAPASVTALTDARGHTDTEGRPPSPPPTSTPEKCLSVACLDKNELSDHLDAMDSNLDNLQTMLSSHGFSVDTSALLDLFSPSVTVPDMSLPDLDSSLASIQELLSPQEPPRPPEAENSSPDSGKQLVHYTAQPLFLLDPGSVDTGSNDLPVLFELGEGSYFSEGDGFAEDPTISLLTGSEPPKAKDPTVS
# Method in brief: as §1
# [4] = target: T2, SPIC (Homo sapiens, UniProt Q8N5J4 1-248); details: protein: recombinant; tags: N-terminal GST; dsDNA, one strand shown
# T2 sequence: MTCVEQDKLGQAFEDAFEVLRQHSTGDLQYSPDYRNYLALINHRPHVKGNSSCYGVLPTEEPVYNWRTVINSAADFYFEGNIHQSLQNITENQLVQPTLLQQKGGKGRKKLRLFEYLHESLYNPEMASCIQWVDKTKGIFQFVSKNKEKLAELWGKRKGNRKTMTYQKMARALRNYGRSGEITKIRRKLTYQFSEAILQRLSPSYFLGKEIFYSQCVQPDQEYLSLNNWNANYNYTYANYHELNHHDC
# Method in brief: as §1
# [5] = target: ELF4 (Homo sapiens, UniProt Q99607 1-663); details: protein: recombinant; tags: N-terminal GST; dsDNA, one strand shown
# ELF4, sequence (Q99607 whole entry): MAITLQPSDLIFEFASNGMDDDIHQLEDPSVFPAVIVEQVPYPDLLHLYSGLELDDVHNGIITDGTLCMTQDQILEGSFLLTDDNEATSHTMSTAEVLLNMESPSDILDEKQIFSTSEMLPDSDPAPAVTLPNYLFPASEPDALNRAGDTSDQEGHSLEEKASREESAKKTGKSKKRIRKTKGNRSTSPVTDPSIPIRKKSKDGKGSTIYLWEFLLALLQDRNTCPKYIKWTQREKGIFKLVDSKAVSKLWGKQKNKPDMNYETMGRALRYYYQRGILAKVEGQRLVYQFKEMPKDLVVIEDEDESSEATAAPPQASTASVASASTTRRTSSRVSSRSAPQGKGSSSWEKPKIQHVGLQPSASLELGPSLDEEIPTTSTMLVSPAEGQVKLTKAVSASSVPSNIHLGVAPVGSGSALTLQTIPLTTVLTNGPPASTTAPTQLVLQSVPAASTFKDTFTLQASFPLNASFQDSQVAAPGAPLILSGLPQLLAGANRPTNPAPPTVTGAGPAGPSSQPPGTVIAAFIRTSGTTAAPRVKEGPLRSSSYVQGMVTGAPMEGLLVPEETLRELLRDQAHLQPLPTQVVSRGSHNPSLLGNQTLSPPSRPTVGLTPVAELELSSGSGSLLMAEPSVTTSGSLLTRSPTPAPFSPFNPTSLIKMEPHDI
# Method in brief: as §1
# [6] = target: T3, ELK4 (Homo sapiens, UniProt P28324-2 1-405); details: protein: recombinant; tags: N-terminal GST; dsDNA, one strand shown
# T3 sequence: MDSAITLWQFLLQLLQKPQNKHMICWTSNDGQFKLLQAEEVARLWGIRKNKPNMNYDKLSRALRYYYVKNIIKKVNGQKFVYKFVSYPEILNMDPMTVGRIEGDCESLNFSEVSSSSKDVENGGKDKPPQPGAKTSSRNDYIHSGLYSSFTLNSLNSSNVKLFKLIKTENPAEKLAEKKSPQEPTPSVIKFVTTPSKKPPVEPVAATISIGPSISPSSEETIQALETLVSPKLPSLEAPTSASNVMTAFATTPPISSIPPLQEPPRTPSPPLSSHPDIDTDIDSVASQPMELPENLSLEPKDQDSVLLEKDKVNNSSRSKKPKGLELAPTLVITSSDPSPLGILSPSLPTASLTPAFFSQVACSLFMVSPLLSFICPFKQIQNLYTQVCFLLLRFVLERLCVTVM
# Method in brief: as §1
# [7] = target: T4, ETV2 (Homo sapiens, UniProt O00321 1-342); details: protein: recombinant; tags: N-terminal GST; dsDNA, one strand shown
# T4 sequence: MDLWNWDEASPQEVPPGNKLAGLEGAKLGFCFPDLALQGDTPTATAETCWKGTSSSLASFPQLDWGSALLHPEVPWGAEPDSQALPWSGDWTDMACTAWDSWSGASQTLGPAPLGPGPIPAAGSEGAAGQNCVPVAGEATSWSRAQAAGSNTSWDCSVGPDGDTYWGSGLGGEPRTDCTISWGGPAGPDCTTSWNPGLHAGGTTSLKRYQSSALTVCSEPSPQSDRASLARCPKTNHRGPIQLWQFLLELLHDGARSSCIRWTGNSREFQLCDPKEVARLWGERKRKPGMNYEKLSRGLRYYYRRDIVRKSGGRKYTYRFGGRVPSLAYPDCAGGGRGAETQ
# Method in brief: as §1
# [8] = target: T5, ELF3 (Homo sapiens, UniProt P78545 1-371); details: protein: recombinant; tags: N-terminal GST; dsDNA, one strand shown
# T5 sequence: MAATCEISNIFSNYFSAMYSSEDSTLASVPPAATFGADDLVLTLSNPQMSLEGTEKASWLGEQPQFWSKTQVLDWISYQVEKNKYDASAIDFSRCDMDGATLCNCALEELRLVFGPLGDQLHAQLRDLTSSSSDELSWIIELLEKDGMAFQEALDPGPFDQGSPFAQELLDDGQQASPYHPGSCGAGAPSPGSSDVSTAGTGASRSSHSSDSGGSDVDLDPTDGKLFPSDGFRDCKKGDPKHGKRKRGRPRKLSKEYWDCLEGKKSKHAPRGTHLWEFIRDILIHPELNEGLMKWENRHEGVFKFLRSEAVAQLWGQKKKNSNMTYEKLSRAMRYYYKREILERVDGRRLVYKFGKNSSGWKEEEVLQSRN
# Method in brief: as §1
# [9] = target: CRX (Homo sapiens, UniProt O43186 1-299); details: protein: recombinant; tags: N-terminal GST; dsDNA, one strand shown
# CRX, sequence (O43186 whole entry): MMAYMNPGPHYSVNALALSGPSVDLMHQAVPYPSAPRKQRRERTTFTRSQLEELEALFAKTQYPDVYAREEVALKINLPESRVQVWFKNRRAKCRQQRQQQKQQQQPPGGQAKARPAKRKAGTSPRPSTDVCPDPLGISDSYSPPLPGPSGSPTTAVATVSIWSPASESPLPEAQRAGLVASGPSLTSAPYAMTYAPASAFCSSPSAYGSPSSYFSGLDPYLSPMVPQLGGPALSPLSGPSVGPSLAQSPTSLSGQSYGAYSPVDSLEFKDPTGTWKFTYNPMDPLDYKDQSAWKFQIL
# Method in brief: as §1
# [10] = target: ETV1 (Homo sapiens, UniProt P50549 1-477); details: protein: recombinant; tags: N-terminal GST; dsDNA, one strand shown
# ETV1, sequence (P50549 whole entry): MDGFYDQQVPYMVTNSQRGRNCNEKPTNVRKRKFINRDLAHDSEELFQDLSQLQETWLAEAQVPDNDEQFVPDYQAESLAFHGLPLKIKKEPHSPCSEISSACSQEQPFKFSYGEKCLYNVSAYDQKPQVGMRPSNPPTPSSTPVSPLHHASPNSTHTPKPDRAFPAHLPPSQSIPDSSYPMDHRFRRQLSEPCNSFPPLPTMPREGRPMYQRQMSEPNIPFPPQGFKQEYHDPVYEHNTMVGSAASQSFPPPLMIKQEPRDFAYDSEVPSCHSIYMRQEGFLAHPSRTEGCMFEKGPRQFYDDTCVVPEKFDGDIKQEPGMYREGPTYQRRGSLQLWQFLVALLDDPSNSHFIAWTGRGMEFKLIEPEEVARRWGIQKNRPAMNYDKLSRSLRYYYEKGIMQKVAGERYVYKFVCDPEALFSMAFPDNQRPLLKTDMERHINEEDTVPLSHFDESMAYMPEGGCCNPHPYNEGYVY
# Method in brief: as §1
# [11] = target: T6, ERF (Homo sapiens, UniProt P50548 1-548); details: protein: recombinant; tags: N-terminal GST; dsDNA, one strand shown
# T6 sequence: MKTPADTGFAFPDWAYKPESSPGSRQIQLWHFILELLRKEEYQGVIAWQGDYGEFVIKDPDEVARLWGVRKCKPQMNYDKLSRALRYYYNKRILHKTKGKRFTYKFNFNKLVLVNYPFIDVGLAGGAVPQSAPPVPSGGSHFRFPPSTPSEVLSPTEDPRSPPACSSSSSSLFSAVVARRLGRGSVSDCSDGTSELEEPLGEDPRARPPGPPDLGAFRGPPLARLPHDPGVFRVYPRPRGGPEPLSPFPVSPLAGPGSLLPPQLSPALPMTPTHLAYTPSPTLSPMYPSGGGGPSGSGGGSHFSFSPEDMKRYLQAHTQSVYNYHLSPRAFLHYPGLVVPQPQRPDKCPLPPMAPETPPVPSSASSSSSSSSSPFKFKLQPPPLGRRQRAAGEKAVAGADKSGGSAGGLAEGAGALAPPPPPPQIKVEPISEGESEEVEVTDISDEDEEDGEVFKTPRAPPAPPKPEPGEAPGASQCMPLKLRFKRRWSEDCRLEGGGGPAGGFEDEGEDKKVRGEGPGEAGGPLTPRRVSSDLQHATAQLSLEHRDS
# Method in brief: as §1
# [12] = target: T7, ETV3L (Homo sapiens, UniProt Q6ZN32 1-361); details: protein: recombinant; tags: N-terminal GST; dsDNA, one strand shown
# T7 sequence: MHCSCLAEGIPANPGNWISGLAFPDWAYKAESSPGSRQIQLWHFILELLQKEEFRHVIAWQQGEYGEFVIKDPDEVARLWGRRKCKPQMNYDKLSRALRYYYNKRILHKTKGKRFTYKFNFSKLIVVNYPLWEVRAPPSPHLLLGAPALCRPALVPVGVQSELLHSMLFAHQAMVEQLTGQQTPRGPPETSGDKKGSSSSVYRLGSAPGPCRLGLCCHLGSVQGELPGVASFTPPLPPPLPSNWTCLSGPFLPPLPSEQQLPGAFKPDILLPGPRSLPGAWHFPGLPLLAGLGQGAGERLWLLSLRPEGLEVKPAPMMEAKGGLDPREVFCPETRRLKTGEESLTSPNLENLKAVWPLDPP
# Method in brief: as §1
# [13] = target: T8, ETS2 (Homo sapiens, UniProt P15036 1-469); details: protein: recombinant; tags: N-terminal GST; dsDNA, one strand shown
# T8 sequence: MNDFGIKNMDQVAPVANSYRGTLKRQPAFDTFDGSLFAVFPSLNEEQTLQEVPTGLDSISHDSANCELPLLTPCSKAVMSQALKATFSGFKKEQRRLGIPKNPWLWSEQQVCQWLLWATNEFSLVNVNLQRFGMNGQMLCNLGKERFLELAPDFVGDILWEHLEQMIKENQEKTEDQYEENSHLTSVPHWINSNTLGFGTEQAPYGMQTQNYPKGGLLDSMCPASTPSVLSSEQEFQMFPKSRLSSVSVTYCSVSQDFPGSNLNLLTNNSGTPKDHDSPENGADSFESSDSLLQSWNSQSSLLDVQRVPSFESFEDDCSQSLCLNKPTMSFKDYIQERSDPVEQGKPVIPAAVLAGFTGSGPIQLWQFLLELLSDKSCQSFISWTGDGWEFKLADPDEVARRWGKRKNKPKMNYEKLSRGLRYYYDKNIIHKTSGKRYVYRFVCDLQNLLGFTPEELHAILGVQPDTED
# Method in brief: as §1
# [14] = target: T9, SPDEF (Homo sapiens, UniProt O95238 1-335); details: protein: recombinant; tags: N-terminal GST; dsDNA, one strand shown
# T9 sequence: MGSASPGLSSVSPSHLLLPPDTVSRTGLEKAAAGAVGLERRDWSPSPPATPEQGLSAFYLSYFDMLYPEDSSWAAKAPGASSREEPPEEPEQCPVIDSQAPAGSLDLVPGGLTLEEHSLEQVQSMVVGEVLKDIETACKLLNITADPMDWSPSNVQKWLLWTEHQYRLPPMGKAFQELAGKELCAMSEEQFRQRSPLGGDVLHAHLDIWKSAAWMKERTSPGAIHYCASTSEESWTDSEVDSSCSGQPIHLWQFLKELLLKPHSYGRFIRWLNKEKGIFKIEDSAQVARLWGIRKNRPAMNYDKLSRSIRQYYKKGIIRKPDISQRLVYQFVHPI
# Method in brief: as §1
# [15] = target: T10, ETV7 (Homo sapiens, UniProt Q9Y603 1-341); details: protein: recombinant; tags: N-terminal GST; dsDNA, one strand shown
# T10 sequence: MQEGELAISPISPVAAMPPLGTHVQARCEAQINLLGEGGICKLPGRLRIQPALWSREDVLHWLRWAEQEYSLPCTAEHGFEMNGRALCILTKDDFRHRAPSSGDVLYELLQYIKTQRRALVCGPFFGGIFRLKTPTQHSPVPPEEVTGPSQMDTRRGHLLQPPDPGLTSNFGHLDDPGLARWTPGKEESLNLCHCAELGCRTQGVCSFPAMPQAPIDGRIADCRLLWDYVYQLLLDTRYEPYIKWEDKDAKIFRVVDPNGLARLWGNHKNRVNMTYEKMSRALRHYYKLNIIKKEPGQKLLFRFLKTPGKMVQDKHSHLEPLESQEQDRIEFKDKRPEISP
# Method in brief: as §1
# [16] = target: T11, ELF5 (Homo sapiens, UniProt Q9UKW6-2 1-255); details: protein: recombinant; tags: N-terminal GST; dsDNA, one strand shown
# T11 sequence: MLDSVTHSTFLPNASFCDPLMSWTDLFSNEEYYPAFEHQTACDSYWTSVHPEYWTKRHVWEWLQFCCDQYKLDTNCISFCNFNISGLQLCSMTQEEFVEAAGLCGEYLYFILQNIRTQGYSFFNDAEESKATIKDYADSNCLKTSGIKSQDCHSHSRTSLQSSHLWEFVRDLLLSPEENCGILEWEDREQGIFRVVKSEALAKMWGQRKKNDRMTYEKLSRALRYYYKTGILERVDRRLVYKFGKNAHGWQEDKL
# Method in brief: as §1
# [17] = target: T12, ETV3 (Homo sapiens, UniProt P41162-2 1-143); details: protein: recombinant; tags: N-terminal GST; dsDNA, one strand shown
# T12 sequence: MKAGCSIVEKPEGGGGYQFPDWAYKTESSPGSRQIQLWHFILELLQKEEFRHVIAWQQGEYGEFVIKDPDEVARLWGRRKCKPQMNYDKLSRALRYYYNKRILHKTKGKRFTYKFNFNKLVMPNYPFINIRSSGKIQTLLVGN
# Method in brief: as §1
# [18] = target: ETV6 (Homo sapiens, UniProt P41212 1-452); details: protein: recombinant; tags: N-terminal GST; dsDNA, one strand shown
# ETV6, sequence (P41212 whole entry): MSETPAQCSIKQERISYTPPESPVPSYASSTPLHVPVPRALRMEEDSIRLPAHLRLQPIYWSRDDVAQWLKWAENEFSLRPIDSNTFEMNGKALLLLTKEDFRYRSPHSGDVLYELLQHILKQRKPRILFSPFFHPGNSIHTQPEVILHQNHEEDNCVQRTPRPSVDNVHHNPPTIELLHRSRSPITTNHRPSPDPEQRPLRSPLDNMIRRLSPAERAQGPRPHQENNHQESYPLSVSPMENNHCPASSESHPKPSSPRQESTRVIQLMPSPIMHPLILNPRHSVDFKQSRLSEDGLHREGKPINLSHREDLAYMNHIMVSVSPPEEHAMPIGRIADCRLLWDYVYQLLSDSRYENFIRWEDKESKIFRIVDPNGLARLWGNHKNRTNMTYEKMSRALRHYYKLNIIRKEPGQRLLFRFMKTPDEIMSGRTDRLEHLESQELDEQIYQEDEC
# Method in brief: as §1
sequence,measurement,setting,value
CTCCGG,binding signal,[1],"2 fold enrichment (6-mer frequency, TF over GST control)"
same,binding signal,[2],"1.58 fold enrichment (6-mer frequency, TF over GST control)"
same,binding signal,[3],"1.18 fold enrichment (6-mer frequency, TF over GST control)"
same,binding signal,[4],"1.92 fold enrichment (6-mer frequency, TF over GST control)"
same,binding signal,[5],"1.56 fold enrichment (6-mer frequency, TF over GST control)"
same,binding signal,[6],"1.58 fold enrichment (6-mer frequency, TF over GST control)"
same,binding signal,[7],"1.48 fold enrichment (6-mer frequency, TF over GST control)"
same,binding signal,[8],"1.39 fold enrichment (6-mer frequency, TF over GST control)"
same,binding signal,[9],"1.02 fold enrichment (6-mer frequency, TF over GST control)"
same,binding signal,[10],"1.64 fold enrichment (6-mer frequency, TF over GST control)"
same,binding signal,[11],"1.56 fold enrichment (6-mer frequency, TF over GST control)"
same,binding signal,[12],"1.61 fold enrichment (6-mer frequency, TF over GST control)"
same,binding signal,[13],"1.6 fold enrichment (6-mer frequency, TF over GST control)"
same,binding signal,[14],"1.89 fold enrichment (6-mer frequency, TF over GST control)"
same,binding signal,[15],"1.32 fold enrichment (6-mer frequency, TF over GST control)"
same,binding signal,[16],"1.58 fold enrichment (6-mer frequency, TF over GST control)"
same,binding signal,[17],"1.62 fold enrichment (6-mer frequency, TF over GST control)"
same,binding signal,[18],"1.56 fold enrichment (6-mer frequency, TF over GST control)"
